For three compounds, outcome results are on record in PubChem BioAssay AID624490 (Broad Institute, 2012).

Molecules are shown by their SMILES. Entries with a potency or affinity are not part of this list. The source made the active and inactive calls.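 The calls were made as follows: active = compounds whose fitted half-maximal drop in cell ATP occurs at no more than twice the top tested dose; inconclusive = flat moderate signal drop, or unreliable curve fit; inactive = the rest.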

This assay in a line: viability loss in MITF-independent A375 cells – cell-based, CellTiter-Glo luminescence, dry powder, set 7, counter-screen for MITF inhibitor project, dose response (AID 624490). As to conditions: ATP luminescence (CellTiter-Glo), 24 h; series mostly up to 35 µM.
As to `NC1=C(NS(=O)(=O)c2ccc(Br)cc2)C(=O)c2ccccc2C1=O`, the compound was classed as inactive.
Then `O=C1C(Nc2ccccc2)=C(c2ccccc2)C(=O)c2ccccc21`, with “inactive”; and `NC1=C(NS(=O)(=O)c2ccc(Br)s2)C(=O)c2ccccc2C1=O`, with “inactive”.
